# In PubChem BioAssay AID1159580 (chemical genetic matrix, 2015):
# Screen size: about 5,500 compounds; about 2,000 (36%) were called active. Roughly 18% stayed inconclusive and do not appear here. This is one part of the list. A number with no mark means an inactive call. No stated cut-off is given here; in the data, active means normalized growth mostly below about 0.91 (no sharp cut-off); inconclusive means no clear call, values can overlap the other calls; inactive means mostly above about 0.92.
# Experiment: chemical genetic growth profiling, strain panel (AID 1159580);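 further: tested at 20 µM; growth read once vehicle control cultures reached saturation at 30 °C; 1 = growth at the plate median or of vehicle wells; lower values mean less growth of the strain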
# Settings: growth OD
compound,measurement,setting,value
Oc1c(I)cc(I)c2cccnc12,normalized growth,"S. cerevisiae deletion strains, locus YJL187C, strain SWE1, active compounds read low",0.0737 (active)
same,normalized growth,"S. cerevisiae deletion strains, locus YJR043C, strain POL32, active compounds read low",0.08 (active)
same,normalized growth,"S. cerevisiae deletion strains, locus YJR066W, strain TOR1, active compounds read low",0.106 (active)
same,normalized growth,"S. cerevisiae deletion strains, locus YKL009W, strain mrt4, active compounds read low",0.274 (active)
same,normalized growth,"S. cerevisiae deletion strains, locus YKL068W, active compounds read low",0.479 (active)
same,normalized growth,"S. cerevisiae deletion strains, locus YKL085W, strain MDH1 (second series), active compounds read low",0.253 (active)
same,normalized growth,"S. cerevisiae deletion strains, locus YKL085W, strain MDH1, active compounds read low",0.253 (active)
same,normalized growth,"S. cerevisiae deletion strains, locus YKL160W, strain elf1, active compounds read low",0.0775 (active)
same,normalized growth,"S. cerevisiae deletion strains, locus YKL190W, strain CNB1, active compounds read low",0.0667 (active)
same,normalized growth,"S. cerevisiae deletion strains, locus YKR001C, strain vps1, active compounds read low",0.1 (active)
same,normalized growth,"S. cerevisiae deletion strains, locus YKR026C, strain gcn3, active compounds read low",0.0967 (active)
same,normalized growth,"S. cerevisiae deletion strains, locus YKR091W, strain srl3, active compounds read low",0.129 (active)
same,normalized growth,"S. cerevisiae deletion strains, locus YLL001W, strain dnm1, active compounds read low",0.085 (active)
same,normalized growth,"S. cerevisiae deletion strains, locus YLL026W, active compounds read low",0.652 (active)
same,normalized growth,"S. cerevisiae deletion strains, locus YLL041C, strain sdh2, active compounds read low",0.083 (active)
same,normalized growth,"S. cerevisiae deletion strains, locus YLR027C, strain aat2, active compounds read low",0.0875 (active)
same,normalized growth,"S. cerevisiae deletion strains, locus YLR039C, strain RIC1, active compounds read low",0.156 (active)
same,normalized growth,"S. cerevisiae deletion strains, locus YLR058C, strain SHM2, active compounds read low",0.0693 (active)
same,normalized growth,"S. cerevisiae deletion strains, locus YLR102C, strain apc9, active compounds read low",0.0939 (active)
same,normalized growth,"S. cerevisiae deletion strains, locus YLR113W, strain HOG1, active compounds read low",0.128 (active)
same,normalized growth,"S. cerevisiae deletion strains, locus YLR221C, strain rsa3, active compounds read low",0.118 (active)
same,normalized growth,"S. cerevisiae deletion strains, locus YLR258W, strain gsy2, active compounds read low",0.0729 (active)
same,normalized growth,"S. cerevisiae deletion strains, locus YLR262C, strain YPT6 (second series), active compounds read low",0.109 (active)
same,normalized growth,"S. cerevisiae deletion strains, locus YLR262C, strain YPT6, active compounds read low",0.184 (active)
same,normalized growth,"S. cerevisiae deletion strains, locus YLR268W, strain sec22, active compounds read low",0.104 (active)
same,normalized growth,"S. cerevisiae deletion strains, locus YLR320W, strain mms22, active compounds read low",0.111 (active)
same,normalized growth,"S. cerevisiae deletion strains, locus YLR330W, strain CHS5, active compounds read low",0.0767 (active)
same,normalized growth,"S. cerevisiae deletion strains, locus YLR342W, strain FKS1 (second series), active compounds read low",0.0828 (active)
same,normalized growth,"S. cerevisiae deletion strains, locus YLR342W, strain FKS1, active compounds read low",0.0814 (active)
same,normalized growth,"S. cerevisiae deletion strains, locus YLR357W, strain rsc2, active compounds read low",0.178 (active)
same,normalized growth,"S. cerevisiae deletion strains, locus YLR370C, strain arc18, active compounds read low",0.0851 (active)
same,normalized growth,"S. cerevisiae deletion strains, locus YLR371W, strain rom2, active compounds read low",0.137 (active)
same,normalized growth,"S. cerevisiae deletion strains, locus YLR384C, strain iki3, active compounds read low",0.0849 (active)
same,normalized growth,"S. cerevisiae deletion strains, locus YLR418C, strain cdc73, active compounds read low",0.16 (active)
same,normalized growth,"S. cerevisiae deletion strains, locus YML016C, strain PPZ1, active compounds read low",0.0635 (active)
same,normalized growth,"S. cerevisiae deletion strains, locus YML032C, strain rad52, active compounds read low",0.115 (active)
same,normalized growth,"S. cerevisiae deletion strains, locus YML120C, strain ndi1, active compounds read low",0.0935 (active)
same,normalized growth,"S. cerevisiae deletion strains, locus YML124C, strain tub3, active compounds read low",0.0977 (active)
same,normalized growth,"S. cerevisiae deletion strains, locus YMR058W, strain fet3, active compounds read low",0.0746 (active)
same,normalized growth,"S. cerevisiae deletion strains, locus YMR078C, strain ctf18, active compounds read low",0.11 (active)
same,normalized growth,"S. cerevisiae deletion strains, locus YMR125W, strain sto1, active compounds read low",0.112 (active)
same,normalized growth,"S. cerevisiae deletion strains, locus YMR129W, active compounds read low",0.256 (active)
same,normalized growth,"S. cerevisiae deletion strains, locus YMR205C, strain PFK2, active compounds read low",0.108 (active)
same,normalized growth,"S. cerevisiae deletion strains, locus YMR223W, strain ubp8, active compounds read low",0.108 (active)
same,normalized growth,"S. cerevisiae deletion strains, locus YMR231W, strain pep5, active compounds read low",0.105 (active)
same,normalized growth,"S. cerevisiae deletion strains, locus YMR307W, strain GAS1, active compounds read low",0.145 (active)
same,normalized growth,"S. cerevisiae deletion strains, locus YNL067W, strain RPL9B, active compounds read low",0.0655 (active)
same,normalized growth,"S. cerevisiae deletion strains, locus YNL071W, strain lat1, active compounds read low",0.236 (active)
same,normalized growth,"S. cerevisiae deletion strains, locus YNL183C, strain NPR1, active compounds read low",0.103 (active)
same,normalized growth,"S. cerevisiae deletion strains, locus YNL209W, strain ssb2, active compounds read low",0.0737 (active)
same,normalized growth,"S. cerevisiae deletion strains, locus YNL233W, strain BNI4, active compounds read low",0.073 (active)
same,normalized growth,"S. cerevisiae deletion strains, locus YNL248C, strain rpa49, active compounds read low",0.11 (active)
same,normalized growth,"S. cerevisiae deletion strains, locus YNL250W, strain rad50, active compounds read low",0.0949 (active)
same,normalized growth,"S. cerevisiae deletion strains, locus YNL271C, strain bni1, active compounds read low",0.177 (active)
same,normalized growth,"S. cerevisiae deletion strains, locus YNL298W, strain CLA4, active compounds read low",0.271 (active)
same,normalized growth,"S. cerevisiae deletion strains, locus YNL307C, strain MCK1, active compounds read low",0.115 (active)
same,normalized growth,"S. cerevisiae deletion strains, locus YNL322C, strain KRE1 (second series), active compounds read low",0.128 (active)
same,normalized growth,"S. cerevisiae deletion strains, locus YNL322C, strain KRE1, active compounds read low",0.0647 (active)
same,normalized growth,"S. cerevisiae deletion strains, locus YNR049C, strain mso1, active compounds read low",0.0812 (active)
same,normalized growth,"S. cerevisiae deletion strains, locus YNR052C, strain pop2, active compounds read low",0.0966 (active)
same,normalized growth,"S. cerevisiae deletion strains, locus YOL012C, strain htz1",0.333
same,normalized growth,"S. cerevisiae deletion strains, locus YOL147C, strain pex11, active compounds read low",0.0953 (active)
same,normalized growth,"S. cerevisiae deletion strains, locus YOR001W, strain rrp6, active compounds read low",0.21 (active)
same,normalized growth,"S. cerevisiae deletion strains, locus YOR061W, strain CKA2, active compounds read low",0.0666 (active)
same,normalized growth,"S. cerevisiae deletion strains, locus YOR069W, strain VPS5, active compounds read low",0.0731 (active)
same,normalized growth,"S. cerevisiae deletion strains, locus YOR070C, strain gyp1, active compounds read low",0.575 (active)
same,normalized growth,"S. cerevisiae deletion strains, locus YOR080W, strain dia2, active compounds read low",0.09 (active)
same,normalized growth,"S. cerevisiae deletion strains, locus YOR083W, strain WHI5, active compounds read low",0.112 (active)
same,normalized growth,"S. cerevisiae deletion strains, locus YOR106W, strain vam3, active compounds read low",0.0906 (active)
same,normalized growth,"S. cerevisiae deletion strains, locus YOR136W, strain idh2, active compounds read low",0.156 (active)
same,normalized growth,"S. cerevisiae deletion strains, locus YOR144C, strain elg1, active compounds read low",0.0898 (active)
same,normalized growth,"S. cerevisiae deletion strains, locus YOR184W, strain ser1, active compounds read low",0.133 (active)
same,normalized growth,"S. cerevisiae deletion strains, locus YOR231W, strain MKK1, active compounds read low",0.14 (active)
same,normalized growth,"S. cerevisiae deletion strains, locus YOR265W, strain rbl2, active compounds read low",0.0593 (active)
same,normalized growth,"S. cerevisiae deletion strains, locus YOR270C, strain vph1, active compounds read low",0.129 (active)
same,normalized growth,"S. cerevisiae deletion strains, locus YOR290C, strain snf2, active compounds read low",0.0939 (active)
same,normalized growth,"S. cerevisiae deletion strains, locus YOR316C, strain cot1, active compounds read low",0.0886 (active)
same,normalized growth,"S. cerevisiae deletion strains, locus YPL051W, strain arl3, active compounds read low",0.0895 (active)
same,normalized growth,"S. cerevisiae deletion strains, locus YPL078C, strain atp4, active compounds read low",0.0936 (active)
same,normalized growth,"S. cerevisiae deletion strains, locus YPL106C, strain sse1, active compounds read low",0.16 (active)
same,normalized growth,"S. cerevisiae deletion strains, locus YPL240C, strain hsp82, active compounds read low",0.0764 (active)
same,normalized growth,"S. cerevisiae deletion strains, locus YPL256C, strain CLN2, active compounds read low",0.15 (active)
same,normalized growth,"S. cerevisiae deletion strains, locus YPR119W, strain clb2, active compounds read low",0.0998 (active)
same,normalized growth,"S. cerevisiae deletion strains, locus YPR141C, strain kar3, active compounds read low",0.235 (active)
same,normalized growth,"S. cerevisiae deletion strains, locus YPR163C, strain tif3, active compounds read low",0.107 (active)
same,normalized growth,"S. cerevisiae deletion strains, locus YPR167C, strain met16, active compounds read low",0.103 (active)
same,normalized growth,"S. cerevisiae deletion strains, strain wtn01, active compounds read low",0.116 (active)
same,normalized growth,"S. cerevisiae strains, strain wild type, active compounds read low",0.0715 (active)
